Source: PubChem BioAssay (Tox21)
Records with an inconclusive call do not appear. Where a call stands in place of a potency, no number is given. Activity calls are given as the source filed them. The call rests on the fitted dose curve; in most records, active means well fitted inhibition curve with a large enough effect in the signal ratio in the repeat runs (not every such curve was filed as active); inconclusive means weak or mixed curves, or effect the other way; inactive means flat fitted curve, though single readings scatter; the % refers to the signal ratio.

Experiment: cAMP Responsive Elements (CRE) small molecule antagonists, cell-based qHTS assay (AID 1963591)
Conditions: CRE-bla HEK293T, beta-lactamase FRET ratio; series mostly up to 92.4 µM
From the text: U.S. Tox21 Program National Center for Advancing Translational Sciences [NCATS] Division of Preclinical Innovation [DPI] U.S. Environmental Protection Agency [EPA] National Institutes of Environmental Health Sciences [NIEHS] National Toxicology Program [NTP] U.S. Food and Drug Administration [FDA] Tox21 Assay Overview: CREB (cyclic-AMP Responsive Element Binding Protein) is a cellular transcription factor. It binds to certain DNA sequences called cAMP Responsive Elements (CRE) and regulates the transcription of the genes. […] This cell line can be used to find agonists/antagonists of the cyclic AMP signaling pathway. The activation of the report gene under culture conditions can be detected by fluorescence intensity. This cell line has been used to screen the Tox21 10K compound library to […].
Tox21 Assay Protocol Summary: CRE-bla Hek 293T cells were suspended in assay medium (DMEM containing 10% dialyzed FBS, 0.1 mM NEAA, 1 mM sodium pyruvate and 25 mM HEPES) and dispensed at 2,000 cells/4 uL /well into 1536-well black wall/clear bottom plates using a Multidrop Combi (ThermoFisher Scientific, Waltham, MA) dispenser. After the assay plates were incubated at 37 C/5% CO2 for 18 hrs, 23 nL of compounds dissolved in DMSO, positive controls or DMSO only was transferred to the assay plate by a pintool workstation (Kalypsys, San Diego, CA), followed by addition of 1 […] uL of 1.25uM NKH477 (0.25 uM as final concentration) in assay medium using a Flying Reagent Dispenser (Aurora Discovery, San Diego, CA). The plates were incubated at 37 C and 5% CO2 for 3 hrs. Then 1 uL of LiveBLAzer B/G FRET substrate (Invitrogen, Carlsbad, CA) was added to each well using Bioraptr Flying Reagent Dispenser (FRD, Aurora Discovery, San Diego, CA). The plates were incubated at room temperature for 2 h.
Potency means the concentration at half of the fitted maximal effect.

SMILES	Potency
CCOC(=O)CCc1ccccc1	inactive
O=C1C(=O)c2ccccc2C(O)=C1C1CCC(c2ccc(Cl)cc2)CC1 (stereo not given)	inactive
Nc1ncnc2c1ncn2[C@@H]1O[C@H](CO)[C@@H](O)[C@H]1O	inactive
CC1(C)S[C@@H]2[C@H](N=CN3CCCCCC3)C(=O)N2[C@H]1C(=O)O	inactive
Cc1ccccc1N1CCN(CCc2nnc3n2CCCC3)CC1	inactive
COc1ccc(CN(CCN(C)C)c2ncccn2)cc1	inactive
Nc1ccccc1S(=O)(=O)c1ccccc1	inactive
Cc1cc(C(=O)O)ccc1[N+](=O)[O-]	inactive
C=CC(C)(O)CCCC(C)CCCC(C)CCCC(C)C (stereo not given)	inactive
OC[C@H](Cc1cccc(O)c1)[C@H](CO)Cc1cccc(O)c1	inactive
C=CCSSCCC	inactive
CC[C@H]1OC(=O)[C@H](C)[C@@H](O[C@H]2C[C@@](C)(OC)[C@@H](O)[C@H](C)O2)[C@H](C)[C@@H](O[C@@H]2O[C@H](C)C[C@H](N(C)C)[C@H]2O)[C@](C)(O)C[C@@H](C)C(=O)[C@H](C)[C@@H](O)[C@]1(C)O	inactive
C=CC(OCC)OCC	inactive
CC(CC(C)(C)C)CC(C)(C)CC(C)(C)C (stereo not given)	inactive
CNc1c2c(nn1C)CCCC2	inactive
O=C(OCCCCCCOC(=O)c1ccccc1)c1ccccc1	inactive
CCCCC(CC)COC(=O)COc1ccc(Cl)cc1C (stereo not given)	inactive
CC(C)NCC(O)COc1ccc(COCCOC(C)C)cc1 (stereo not given)	inactive
CCCCCCCCCCCCCCCCCC#N	inactive
CCO[Si](CC)(OCC)OCC	inactive

SMILES	Potency
O=C(OCc1ccccc1)C(=O)OCc1ccccc1	inactive
C/C=C(\C)C#N	inactive
CC1(c2ccccc2)OC(C(=O)O)=CC1=O (stereo not given)	inactive
CCC(O)C(C)(C)C (stereo not given)	inactive
CCOC(=O)CC(=O)c1cc(F)c(Cl)nc1Cl	inactive
CCC(C)(CCCC(C)C)OC(C)=O (stereo not given)	inactive
CC(C)(C)N(CCO)CCO	inactive
Cc1nc(-c2ccc(Cl)cc2)oc1COC(C)(C)C(=O)O	inactive
C[C@]1(Cn2ccnn2)[C@H](C(=O)O)N2C(=O)C[C@H]2S1(=O)=O	1.88 µM (active)
CN(C)CCN(Cc1ccc(Cl)cc1)c1ccccn1	inactive
CCCCOC(=O)[C@@H](C)Oc1ccc(Oc2ccc(C(F)(F)F)cn2)cc1	inactive
OCc1ccccn1	inactive
CN1C(=O)N(c2ccccc2Br)Cc2cnc(Nc3ccc4c(c3)OCC(CO)O4)nc21 (stereo not given)	57 µM (active)
CCn1cc(C(=O)O)c(=O)c2cc(F)c(N3CCNC(C)C3)c(F)c21 (stereo not given)	inactive
CCOC(=O)CC	inactive
Nc1ccc(Oc2cccc(Oc3ccc(N)cc3)c2)cc1	inactive
COC(=O)c1cc(C(=O)OC)cc(S(=O)(=O)O)c1	inactive
NS(=O)(=O)c1cc(-c2nn[nH]n2)c(NCc2cccs2)cc1Cl	inactive
CCCCCCCCCCOS(=O)(=O)O	inactive
CCCCCCCCCCCC	inactive
